The structures appear in SMILES notation. This is part of a sample that, as a whole, favours compounds with a hit. Of some 83,000 tested, about 20% had one in any assay.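 Activity criterion: percent growth below 10, measured after cells in 96-well plates were exposed to a single compound concentration for 48 hours.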 The source made the active and inactive calls.

The assay concerns A498 renal. Description: NCI-60 one-dose screen, 48 h (100 = growth as untreated, 0 = no growth, -100 = all killed). As to conditions: 10 µM unless noted. The procedure:
Growth inhibition of the A498 human tumor cell line is measured as a screen for anti-cancer activity. Cells are grown in 96 well plates and exposed to the test compound for 48 hours. Compounds are tested at a single concentration, which is 10^-5 M for most compounds. The reported endpoint is percent growth (GI% or GIPRCNT), where numbers from 0 - 100% represent growth inhibition, and numbers from -100% - 0 represent cell death. For example, a value of 40 represents 60% growth inhibition. A value of 0 means no net growth occurred over the course of the experiment. A value of -40 indicates 40% of cells at the beginning of the experiment died by the end of the experiment. A value of -100 means all cells are dead at the end of the experiment.
NCI-60 Human Tumor Cell Lines Screen was performed using the standard one-dose NCI protocol, which is described in more detail at https://dtp.cancer.gov/discovery_development/nci-60/default.htm.
Compounds with GIPRCNT values below 10 were considered active. Activity score was based on GIPRCNT using the following formula: […]
Score is 0 for GIPRCNT values of 100 or above, 50 for GIPRCNT values of 0, and 100 for GIPRCNT values of -100.
As for `CS(=O)(=O)c1ccc(-c2nc3ccccc3n2CC(=O)N/N=C/c2ccccc2)cc1`, the growth was 111% (inactive).

Regarding `CCOC(=O)NC(=S)n1oc(=O)c2ccccc21`, the growth was 103% (inactive).

As to `COc1ccc(-c2cn(Cc3cc4ccccc4s3)nn2)cc1OCCN1CCCCC1`, the growth is -1.93% (active).

In the case of `Brc1ccc(Nc2nc(Nc3cnc4ccccc4c3)c3[nH]cnc3n2)cc1`, the growth is 79.6% (inactive).

On to `COc1ccc(/C=C(\C(=O)NCc2cccnc2)S(=O)(=O)c2ccccc2)cc1OC`, for which the growth is 51% (inactive).

For `O=S(=O)(Nc1cc(F)cc(F)c1)c1ccc(-c2cnc(C3CC3)o2)cc1`, the growth was 1.5% (active).

As for `O=C(NC1CCC(Br)CC1)C1CCCC(S(=O)(=O)NC2CCCCC2)C1` (stereo not given), the growth is -5.7% [25 µM] (active).

`CN1CCN(c2ccc(NC3=CC(=O)c4ncncc4C3=O)cc2)CC1`: the growth was -36.7% (active).

As to `O=C(Nc1nc(Cl)nc(Nc2ccc(N3CCOCC3=O)cc2)n1)c1ccc(Cl)s1`, the growth is 85.7% (inactive).

Take `Cc1nc2sc(C(=O)Nc3ccccn3)c(N)c2cc1C(C)O` (stereo not given): the growth was 77.1% (inactive).

As for `COc1ccc(C/C(C)=C(\c2ccc(O)cc2)c2ccc(OCCN3CCCCC3)cc2)cc1`, the growth was 110% (inactive).

Turning to `Clc1ccc(-c2nc(C(Cl)Cl)nc3cc(-c4ccccc4)nn23)cc1`, the growth was -15.8% (active).

With `O=C(c1c[nH]c2ccccc12)c1n[nH]c(=S)n1-c1ccc([N+](=O)[O-])cc1`, the growth is 87.9% (inactive).

For `COCCn1cc(-c2csc(-c3c[nH]c4ccccc34)n2)c2cccnc21`, the growth is 17.7% (inactive).

Consider `C#Cc1cccc(Nc2ncnc3cc(NC(=O)CCl)ccc23)c1`, for which the growth is 20.5% (inactive).

Take `COC(=O)[C@@]1(C)CC[C@]2(C)CC[C@]3(C)C4=CC=C5C(=CC(=O)C(O)=C5C)[C@]4(C)[C@@H](O)C[C@@]3(C)[C@@H]2C1`: the growth is 101% (inactive).

Turning to `N[C@@H]1CCC[C@H]1NCCCCN1C(=O)c2cccc3cc([N+](=O)[O-])cc(c23)C1=O`, the growth is 52.8% (inactive).

For the compound `Cc1ccc2nc(-c3ccc(C(=O)N/N=C/c4ccc([N+](=O)[O-])cc4)cc3)[nH]c2c1`, the growth was 82.8% (inactive).

On to `Nc1ccc(-c2ccncc2)cc1NC(=O)N1CCCC1`, for which the growth was 76.8% (inactive).

`O=C(/C=C/c1ccccc1)c1ccc(-n2cc(CN3CCN(c4cc5c(cc4F)c(=O)c(C(=O)O)cn5C4CC4)CC3)nn2)cc1`: the growth is 52.2% (inactive).

For the compound `O=C1C=CC2(O)OC/C(=C\c3ccccc3)C(O)=C2C1=O` (stereo not given), the growth is 108% (inactive).

As for `Cn1c(=O)c2[nH]c(SC/C(=N/O)c3ccc(Br)cc3)nc2n(C)c1=O`, the growth was -80% (active).

As for `N=C(N)c1ccc(-c2ccc(-c3cc(Cl)cc(Cl)c3)s2)s1`, the growth was 73.6% (inactive).

In the case of `CCOC(=O)c1nnn(-c2no[n+]([O-])c2-c2ccc(OC)cc2)c1COc1cccc2cccnc12`, the growth is 103% (inactive).

Regarding `COc1ccc(/C=C2\CN(C(=O)C(Cl)Cl)C/C(=C\c3ccc(OC)c(OC)c3)C2=O)cc1OC`, the growth is -48.2% (active).

With `C[C@H](c1nc2ccc(C#N)cc2[nH]1)[C@H]1CC[C@H]2[C@@H]3CCC4=CC(=O)CC[C@]4(C)[C@H]3CC[C@]12C`, the growth was 14.5% (inactive).

On to `C=C1C(=O)O[C@H]2[C@H]1CC/C(COC(=O)C(=O)c1c[nH]c3ccc(Cl)cc13)=C\CC[C@@]1(C)O[C@@H]21`, for which the growth is -87.4% (active).

Regarding `Cc1cc(N2CCN(CC(=O)Nc3ccc4c(ccn4Cc4ccccc4)c3)CC2)nc(N2CCOCC2)n1`, the growth is 22.9% (inactive).

Consider `O=C1/C(=C/c2ccc(Cl)cc2)CN(C(=O)C(Cl)Cl)C/C1=C\c1ccc(Cl)cc1`, for which the growth is -95.8% (active).

As to `CC(C)C1C2=C(NCCN1C(=O)c1ccncc1)C(C)(C)N(Cc1ccccc1)C2=O` (stereo not given), the growth is 113% (inactive).

`O=C(O)c1cn(C2CC2)c2cc(N3CCN(C(=O)N/N=C/c4cccc5ccccc45)CC3)c(F)cc2c1=O`: the growth was 86.1% (inactive).

For `COc1ccc(C2[C@@H](c3ccccc3)C(=O)N2c2cc(OC)c(OC)c(OC)c2)cc1F` (stereo not given in full), the growth is 2.92% (active).

Regarding `O=C(/C=C/C12c3ccccc3C(c3ccccc31)C1C(=O)NC(=O)C12)c1ccco1` (stereo not given), the growth was 61.7% (inactive).

For the compound `COc1nc(/C=C\Nc2ccc3c(c2)OCCOCCOCCOCCO3)nc(OC)n1`, the growth is 75.7% (inactive).

Consider `Cc1ccc(Cc2cnc(NC(=O)/C=C/c3ccc(C)o3)s2)cc1`, for which the growth was 25.1% (inactive).

As for `O=C(Nc1cc(Cl)ccc1O)c1ccccc1Nc1ccnc(C(F)(F)F)c1`, the growth was 53.7% (inactive).

In the case of `CNC(=O)Nc1ccc(-c2ccc3ncnc(Nc4cccc(Cl)c4)c3c2)cc1`, the growth is -8.06% (active).

Consider `COc1ccc(N/N=C/c2cn(-c3ccc(C(=O)O)cc3)nc2-c2cc3ccccc3oc2=O)cc1`, for which the growth is 125% (inactive).

In the case of `Fc1cccc(-c2nc(-c3c[nH]c4ncccc34)cs2)c1`, the growth was 76.6% [100 µM] (inactive).

In the case of `Cc1cc(=O)n(C(=S)Nc2ccc(Cl)cc2)c2cc(O)ccc12`, the growth is 122% (inactive).

These data come from PubChem BioAssay (NCI).
